Abeta yeast res: compounds reversing amyloid beta toxicity in yeast; yeast expressing A-beta42, growth rescue, OD600, 48 h; response scale: 0% DMSO, 100% iron-clioquinol control; Potency, µM (top dose mostly 46.1 µM), most hits filed as activators; 0.063% of 410,000 active; further: nearly all actives have a fitted effect of over 55% in size
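Yeast growth medium received pinned compounds, then yeast cells expressing toxic A-beta were added; plates incubated at 30 C for 48 hr. Growth read as absorbance at 600 nm, normalized to DMSO and equimolar FeCl3 plus clioquinol controls.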
FUS yeast rescue: suppressors of FUS proteinopathy in yeast; S. cerevisiae FUS-expressing, growth rescue, OD600, 24 h; Potency, µM (series often up to 76.6 µM), most hits filed as activators; 0.24% of 390,000 active;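 further: plate controls were DMSO vehicle for no effect and reference control for full effect; nearly all actives have a fitted effect of over 55% in size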
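Compound concentration series was pinned onto galactose-induced FUS-expressing yeast seeded at OD 0.005. Plates sat 24hr at 30C; absorbance at 600 nm gave growth. DMSO served as background control.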
Mito fusion yeast: mitochondrial division inhibition or fusion activation; Potency, µM (doses to about 46.1 µM), inactives show top-dose growth rescue (activation), most hits filed as activators; 0.23% of 320,000 active; AID 485298; S. cerevisiae fusion-defective mutant growth rescue, CellTiterGlo 48 h; further: % of control where 0% means no effect; nearly all actives have a fitted effect of over 45% in size
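S. cerevisiae fusion-defective temperature-sensitive mutants (e.g. fzo1-1, mgm1-5) grown 48 h at 37C in YPEG (ethanol/glycerol non-fermentable) medium with 23 nl compound per well; growth rescue read as CellTiterGlo luminescence.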
aSyn yeast inh: rescues yeast growth from alpha-synuclein toxicity. Potency, µM (titrated, usually from 46.1 µM), inactives show top-dose growth rescue (activation), actives largely listed as activators. 0.14% of 370,000 active. Yeast expressing alpha-synuclein, growth rescue, BacTiter-Glo, 24 h; further: % of control where 0% means no effect; nearly all actives have a fitted effect of over 65% in size
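Rescue of yeast growth: cells expressing toxic alpha-synuclein, induced in galactose at OD600 0.02, incubated with compound 24 h at 30 C. ATP luminescence quantified growth; inhibitors of toxicity appear as activators.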
ERG-DNA inh: inhibitors of human ERG Ets domain-DNA interaction. P11308. fluorescence polarization, His-ERG Ets domain / labelled DNA. 0.028% of 370,000 active. Potency, µM (titrated, usually from 76.9 µM), for inactives: at the highest dose FP activity, negative = inhibition, usual class: inhibitors; active means well fitted inhibition curve with a large enough effect in the polarisation, with a control signal flat; inconclusive means small, poorly fitted or top-dose-only effect, or effect the other way, or a change in a side signal; inactive means no such curve, though single readings can be large or run the other way; the % refers to the polarisation;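 further: polarization taken with two DNA probes labelled with fluorescein and Texas red; % of control where 0% means no effect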
Target sequence (P11308 whole entry, looked up, the tested form may be a part): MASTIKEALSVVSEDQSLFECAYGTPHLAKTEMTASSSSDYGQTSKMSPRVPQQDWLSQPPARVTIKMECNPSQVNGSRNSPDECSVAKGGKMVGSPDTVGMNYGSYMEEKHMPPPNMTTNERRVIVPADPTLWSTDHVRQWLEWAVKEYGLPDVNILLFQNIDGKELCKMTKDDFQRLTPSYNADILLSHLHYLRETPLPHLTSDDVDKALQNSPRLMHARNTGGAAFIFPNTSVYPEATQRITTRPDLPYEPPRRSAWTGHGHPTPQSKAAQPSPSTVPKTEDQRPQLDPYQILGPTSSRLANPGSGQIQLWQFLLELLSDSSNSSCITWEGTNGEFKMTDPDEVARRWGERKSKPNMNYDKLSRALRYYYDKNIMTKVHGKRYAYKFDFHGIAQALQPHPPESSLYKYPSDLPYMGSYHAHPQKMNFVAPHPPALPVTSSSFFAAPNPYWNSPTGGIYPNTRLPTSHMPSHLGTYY
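His-tagged ERG Ets domain (1 uM in the protein solution; 300mM KCl, 50mM Tris-HCl, 1mM EDTA, 1mM DTT, pH 7.5) received compound, then a probe mix of 5 nM fluorescein-DNA and 100nM Texas-615-DNA. Fluorescence polarization was read for both dyes.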
TDP-43 yeast inh: inhibitors of TDP-43 toxicity in yeast. TDP-43 expressing yeast growth rescue, BacTiter-Glo, 24 h. 1.8% of 410,000 active. Potency, µM (titrated, usually from 46.1 µM), without a hit: at the top dose growth rescue (activation), actives largely listed as activators; further: % of control where 0% means no effect; nearly all actives have a fitted effect of over 50% in size
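Cell-based yeast growth screen: TDP-43 expression induced in galactose, inoculum OD600=0.02 after raffinose pregrowth to mid-log. Read-out BacTiter-Glo luminescence at 24 hr, 30 deg C; inhibition of toxicity seen as signal increase.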
An asterisk follows results filed as active; ! = not active in a repeat. Compounds with a hit are over-represented: about 2.2% of the library has one in this group of screens. Unless noted, the call rests on the fitted dose curve; in most records, active means well fitted curve in the direction sought with a large enough effect; inconclusive means small, poorly fitted or top-dose-only effect, or another doubt; inactive means no such curve, though single readings can be large; an effect the other way counts as inactive or inconclusive. Potency means the concentration at half of the fitted maximal effect.

Screening Clc1ccc(N2CCN(Cc3c[nH]c4ncccc34)CC2)cc1 returned Abeta yeast res inactive, FUS yeast rescue inactive, Mito fusion yeast 7.3µM*!, aSyn yeast inh 4%, ERG-DNA inh -5% and TDP-43 yeast inh 7%.
Cc1ccc(-n2nnnc2C(Cl)c2nnnn2-c2ccc(C)cc2)cc1 was read as Abeta yeast res inactive, FUS yeast rescue inactive, Mito fusion yeast 6%, aSyn yeast inh -47%, ERG-DNA inh -5% and TDP-43 yeast inh 3.5µM*.
Screening Cc1cccc(NC(=O)CCn2nc(-c3ccccc3)c3ccccc3c2=O)c1 returned Abeta yeast res inactive, FUS yeast rescue inconclusive, Mito fusion yeast 3%, ERG-DNA inh -1% and TDP-43 yeast inh 20µM*.
For S=C(NCc1ccccc1)C(=S)NCc1ccccc1 the results were Abeta yeast res 8.9µM*, FUS yeast rescue inactive, aSyn yeast inh -31%, ERG-DNA inh -5% and TDP-43 yeast inh 19%.
Cc1ccc2c(CC(=O)N(Cc3ccc(N(C)C)cc3)Cc3ccco3)coc2c1C was read as Abeta yeast res inactive, FUS yeast rescue inactive, ERG-DNA inh 4% and TDP-43 yeast inh 6%.
O=C(Nc1ccccn1)c1ccc(Br)s1 was read as Abeta yeast res inactive, FUS yeast rescue inactive, Mito fusion yeast 1%, aSyn yeast inh -7%, ERG-DNA inh 1% and TDP-43 yeast inh 6.3µM*.
`O=C(NNc1ccc(F)cc1F)c1cccs1` gave aSyn yeast inh 5%.
O=C(/C=C/c1ccc(Cl)cc1Cl)c1ccc[nH]1 was read as Abeta yeast res inactive, FUS yeast rescue inactive, Mito fusion yeast 1%, aSyn yeast inh -9%, ERG-DNA inh 5% and TDP-43 yeast inh 0%.
Screening NC(=S)N/N=C/c1cccc(Br)c1 returned Abeta yeast res inactive, FUS yeast rescue inactive, Mito fusion yeast 5%, aSyn yeast inh 7%, ERG-DNA inh 12% and TDP-43 yeast inh 20µM*.
For O=C(COc1ccc(Br)cc1Br)NC(=O)NC1CCCC1 the results were Abeta yeast res inactive, FUS yeast rescue inactive, Mito fusion yeast -5%, aSyn yeast inh 11%, ERG-DNA inh 1% and TDP-43 yeast inh 21%.
For CCCCCn1c(=O)[nH]c2cc(C(=O)NCc3ccc(F)cc3)ccc2c1=O the results were Abeta yeast res inactive, FUS yeast rescue inactive, ERG-DNA inh -14% and TDP-43 yeast inh -1%.
For COc1ccc(C(=O)OCc2ccccc2C#N)cc1S(=O)(=O)N1CCOCC1 the results were Abeta yeast res inactive, FUS yeast rescue inactive, aSyn yeast inh 2% and TDP-43 yeast inh 19%.
Screening O/N=C1\CCCc2ccc3ccccc3c21 returned Abeta yeast res inactive, FUS yeast rescue inactive, Mito fusion yeast -2%, aSyn yeast inh 12%, ERG-DNA inh 6% and TDP-43 yeast inh 11µM*.
CCCOc1ccc(C(=O)Nc2ccc3oc(-c4ccncc4)nc3c2)cc1 was read as Abeta yeast res inactive, FUS yeast rescue inactive, ERG-DNA inh -16% and TDP-43 yeast inh 20%.
CC1=C(C(=O)OC2CCCCCC2)C(c2cccc(Cl)c2)CC(=O)N1 (centres undefined) was read as Abeta yeast res inactive, FUS yeast rescue inactive, ERG-DNA inh 5% and TDP-43 yeast inh -13%.

Screens (PubChem)
